Assay type in all cases: functional
In assay [1] the test system is Plasmodium falciparum. The experiment in a line: GSK_TCMDC: Inhibition of Plasmodium falciparum 3D7 in whole red blood cells, using parasite LDH activity as an index of growth. Test compounds present at 2uM.
Assay [2] has as its system Plasmodium falciparum. The experiment in a line: GSK_TCMDC: Inhibition of Plasmodium falciparum Dd2 in whole red blood cells, using parasite LDH activity as an index of growth. Test compounds present at 2uM.
Assay [3] deals with HepG2. The experiment in a line: GSK_TCMDC: Percent inhibition of human HepG2 cell line. Test compounds present at 10uM.

The Inhibition is how much of the control response was suppressed. For the compound `Cc1ccccc1C1CCN(C2CCC(NC(=O)/C=C/c3cc(F)cc(F)c3)CC2)CC1` (centres undefined), the Inhibition in assay [1] came to 99%; in assay [2] it was 33%; in assay [3], 53%.

For the compound `O=C(Nc1ccc(OC2CCN(Cc3ccccc3)C2)c(Cl)c1)c1ccco1.O=C(O)C(F)(F)F` (centres undefined), the Inhibition is 95% in assay [1], 94% in assay [2] and 13% in assay [3].

Regarding `Clc1ccc2nc(-c3cccnc3)[nH]c2c1`, the results for the Inhibition in assay [1], in assay [2] and in assay [3] were 92%, 97% and 0%, respectively.

For `COC(=O)C(Cc1ccccc1)NC(=O)NC1CCN(c2ccnc(Nc3ccc(F)cc3)n2)C1` (centres undefined), the Inhibition turned out to be 90% in assay [1], 14% in assay [2] and 0% in assay [3].

On to `CC(C)c1ccc(NC(=O)Nc2ccc(Cn3ncc(N4CCCNCC4)c(Cl)c3=O)cc2)cc1.O=C(O)C(F)(F)F`, for which the Inhibition in assay [1] was 85%; in assay [2] it was 27%; in assay [3], 11%.

Regarding `CSc1cccc(NC(=O)c2cc3ccccc3oc2=O)c1`, the results for the Inhibition in assay [1], in assay [2] and in assay [3] were 92%, 75% and 0%, respectively.

Consider `Cc1nnc2c(NC(=O)NC3CCCC3)cc3cc(-c4ccc(CN5CCN(C)CC5)cc4)ccc3n12`, for which the Inhibition in assay [1] was found to be 99%; in assay [2] it was 91%; in assay [3] it was 100%.

As to `CC(C)Cn1c(Sc2ccc(C#N)c([N+](=O)[O-])c2)nnc1-c1ccc(N(C)C)cc1`, the Inhibition in assay [1] is given as 98%; in assay [2], 98%; in assay [3] it was 4%.

Consider `O=C(NCCCCN1CCN(c2ccc3c(c2)CCC3)CC1)c1ccc(NC(=O)c2ccc(Cl)cc2)cc1`, for which the Inhibition in assay [1] was 98%; in assay [2], 35%; in assay [3], 38%.

For `COc1ccccc1N1CCN(C(C(=O)NCc2ccc3c(c2)OCO3)c2ccc(C)cc2)CC1` (centres undefined), the Inhibition in assay [1] came out at 85%; in assay [2], 81%; in assay [3] it was 1%.

Consider `CC(CN(C)C)C(=O)Nc1ccc(-c2ccc(-c3nc4ccccc4[nH]3)s2)cc1` (centres undefined), for which the Inhibition in assay [1] is reported as 100%; in assay [2], 86%; in assay [3], 14%.

Turning to `O=C(N[C@@H](Cc1ccccc1)C(=O)NC1CCCc2ccccc21)c1ccc(O)c(-c2ccc(Cl)c(Cl)c2)c1` (some centres undefined), the Inhibition in assay [1] was found to be 97%; in assay [2], 99%; in assay [3], 0%.

For the compound `COc1ccccc1CCNc1nc(C)cc(N[C@@H](Cc2ccccc2)C(=O)NCc2cccc(F)c2)n1.O=C(O)C(F)(F)F`, the Inhibition stood at 99% in assay [1], 86% in assay [2] and 31% in assay [3].
